Screening data deposited in PubChem by National Center for Advancing Translational Sciences (NCATS).
Shiga toxin inh – Shiga toxin inhibition. inhibition, % at 38.7 µM. hit rate 9.2% among 290,000. AID 2315. Vero cells, Shiga toxin protein synthesis inhibition reporter; in the data active = inhibition mostly above about 28%, no sharp cut-off; inactive = mostly below about 43%; also: 0% is about no effect
HCMV antiviral – blocks human cytomegalovirus replication; HFF cells, HCMV-luciferase reporter, 72 h; hits give low values; activity change, negative = inhibition, % at 57.5 µM; hit rate 4.5% among 410,000; AID 1259415; in the data active = activity change below about -60%; inconclusive = no clear call, values can overlap the other calls; inactive = above about -39%; also: % is scaled to controls: 0 for no effect and ±100 for the full control effect
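Screen run at 2 compound doses on HFFs infected with reporter HCMV, MOI 1 PFU/cell. Luciferase activity from cell lysates at 72 h post infection gave inhibition relative to buffer-only and Salinomycin wells.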
HCV inh – inhibitors of hepatitis C virus infection. Huh7.5.1 HCVcc-Cre infection, luciferase reporter, 44 h. Potency, µM (titrated, usually from 41.8 µM), for inactives: top-dose activity change, negative = inhibition, usual class: inhibitors. hit rate 3.4% among 340,000. AID 651820; also: potency is read from the fitted curve at half-maximal effect; % is scaled to controls: 0 for no effect and ±100 for the full control effect
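Reporter virus HCVcc-Cre (~0.5 moi) infects cells exposed to compound; seeding density 1,000 cells/well with 4 h settling beforehand. Luminescence, 15 sec read, taken 44 h post-infection following a 15 min RT substrate incubation.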
Cycloheximide cs – counter-screen for Shiga toxin inhibitors: cycloheximide protein synthesis inhibition; cell reporter, cycloheximide protein synthesis inhibition counterscreen; max response, %; hit rate 12% among 300,000; AID 2314; in the data active = max response mostly above about 13%, no sharp cut-off; inactive = mostly below about 14%; also: read at 38.3 µM for the half of the compounds with a filed dose; 0% is about no effect
Pf growth 96h – P. falciparum growth inhibition at 96 hours; P. falciparum luciferase reporter growth, 96 h; Potency, µM (titrated, usually from 28.7 µM), without a hit: at the top dose activity change, negative = inhibition, actives largely listed as inhibitors; hit rate 6.9% among 320,000; also: potency is read from the fitted curve at half-maximal effect; % is scaled to controls: 0 for no effect and ±100 for the full control effect
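Cell-based qHTS: luciferase-tagged P. falciparum in erythrocytes (2% hematocrit, 0.05% parasitemia final) incubated with compounds for 96 hours, 37 C, 5% CO2; luciferase detection reagent then added and luminescence measured.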
Pf growth 48h – P. falciparum growth inhibition at 48 hours (one generation); P. falciparum luciferase growth in erythrocytes, 48 h; Potency, µM (series often up to 28.7 µM), inactives show top-dose activity change, negative = inhibition, actives largely listed as inhibitors; hit rate 5.9% among 310,000; AID 504832; also: potency is read from the fitted curve at half-maximal effect; % is scaled to controls: 0 for no effect and ±100 for the full control effect
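Luminescence readout; reporter = integrated firefly luciferase in P. falciparum. RBC culture at 2% hematocrit, 0.1% parasitemia final, 37 C/5% CO2; decreased signal taken as growth inhibition.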
Active calls of the source: *; ? = inconclusive; . = no result given; + = active, no number; ! = repeats disagree. In the library only some 21% were active in any assay of this set; here they are far more common. Unless noted, calls follow the shape of the dose curve; as a rule, active = well fitted inhibition curve with a large enough effect; inconclusive = small, poorly fitted or top-dose-only effect, or another doubt; inactive = no such curve, though single readings can be large or run the other way.

SMILES	Shiga toxin inh	HCMV antiviral	HCV inh	Cycloheximide cs	Pf growth 96h	Pf growth 48h
Cc1ccsc1/C=N/N1CCN(c2ccccn2)CC1	55*	-71*	-27%	31*	43%	96%
COc1ccc2[nH]c3c(c2c1)CCN1C(=O)N([C@@H](C)C(=O)NCc2ccco2)C(=O)[C@]31C	3	2	?	-3	?	12%
Cc1nc2ccccn2c1-c1csc(Nc2cccc(C(=O)O)c2)n1	43	?	13%	-7	9%	22%
C=CCOC(=O)C1=C(C)NC(SCC(=O)NC(=O)OCC)=C(C#N)C1c1cccnc1 (stereo not drawn)	-7	-31	24%	-1	4%	10µM*
Cc1ccnc(SCc2cc(=O)c(OC(=O)c3cccs3)co2)n1	18	-8	0%	-1	33%	-20%
CCC(Nc1ccc(-c2nc(-c3ccccn3)no2)cc1[N+](=O)[O-])c1ccccc1 (stereo not drawn)	.	43	.	.	.	.
Cc1cc[n+](CC(=O)c2ccc(NC(=O)c3ccccc3)cc2)c2ccccc12	11	-97*	-12%	9	?	1.7µM*
CCOC(=O)C1=C(C)OC(N)=C(C#N)C1c1cc2ccccc2nc1N1CCCCC1 (stereo not drawn)	-11	.	4%	-2	1.3µM*	-12%
Cc1ccc(N(C(C)C(=O)N2CCC(C)CC2)S(C)(=O)=O)cc1C (stereo not drawn)	-8	-25	25%	0	?	9%
Nc1ccc2nc(-c3cccnc3)[nH]c2c1	13	16	11%	15*	-16%	?
CCN1CCN(Cc2ccc(NC(=O)c3ccc(C)c(NC(=O)N4CCNC4=O)c3)cc2C(F)(F)F)CC1	-7	-94*!	?	2	?	?
CCCOc1ccc(C(=O)Nc2cccc(NC(=O)c3ccc(Cl)cc3Cl)c2)cc1	.	-91*	.	.	.	.
COc1ccc(C(=O)NCCc2sc(-c3cccc(F)c3)nc2C)cc1	.	-9	.	.	.	.
Cc1cc(C)c(NC(=O)CSc2cn(CC(=O)N3CCOCC3)c3ccccc23)c(C)c1	.	-5	.	.	.	.
CC(C)n1cc(/C=N\NC(=O)c2cc3c(ccc4ccccc43)o2)c2ccccc21	-4	5	0%	6	12%	13%
O=C(Nc1ccc(N2CCCCC2)cc1)c1ccccc1	88*	40	?	22	.	-70%
Cc1ccc(CNc2ccc3c(c2)OCO3)cc1	100*	.	10µM*	42*	-12%	?
O=C(Nc1cccc(Cl)c1)c1ccc2c(c1)CCN2S(=O)(=O)c1ccccc1	.	-25	.	.	.	.
COCc1cc(C)nc(Sc2nc3c(c(=O)n(C)c(=O)n3C)n2C)c1C#N	-6	24	-10%	44	-51%	?
Cc1[nH]c2ccc(F)cc2c1CCNC(=O)c1cc2cc(Cl)ccc2oc1=O	.	-7	.	.	.	.
CCOC(=O)C1=C(C)NC(=S)NC1c1ccc(-c2ccc(Cl)cc2)o1 (stereo not drawn)	17	-32	?	1	7.4µM*	?
Cc1ccsc1/C=N\NC(=O)c1ccc2c(c1)OCO2	85*	92	4%	35*	197%	244%
CCOC(=O)Cn1c(=N)n(CCOc2ccc(OC)cc2)c2ccccc21	-8	2	-3%	-2	.	8%
COc1ccc(C=C2c3ccccc3C(=O)c3ccccc32)cc1O	-6	.	.	1	.	.
O=C(C(=S)N1CCOCC1)c1c[nH]c2ccccc12	10	-22	4%	-3	14%	?
SMILES	Shiga toxin inh	HCMV antiviral	HCV inh	Cycloheximide cs	Pf growth 96h	Pf growth 48h
COc1ccc2nc(NN=C(C)c3ccccn3)cc(C)c2c1	.	-99*	?	.	.	.
COc1ccc(C(=O)N2CCCC2)cc1S(=O)(=O)N1CCOCC1	-16	10	.	2	18%	27%
Cc1ccccc1C(=O)NNC(=O)CCCCC(=O)NNC(=O)c1ccccc1C	.	12	17%	.	.	.
COC(=O)c1ccccc1SCC(=O)Nc1ccc(N2CCOCC2)cc1	55*	?	6%	37*	91%	43%
Cc1nc(-c2ccccn2)nc(SCC(=O)c2ccccc2)c1Cl	-14	-82*	-74%	-2	5.2µM*	15µM*
CCOc1ccc(-c2nnc(-c3ccco3)o2)cc1OCC	88*	170	?	46*	123%	53%
O=C1CS(=O)(=O)C2(C(=O)N(Cc3ccc(F)cc3)c3ccccc32)N1c1cccc(C(F)(F)F)c1 (stereo not drawn)	.	-77*	.	.	.	.
Cc1ccc(Sc2c([N+](=O)[O-])c(=O)n(C)c3ccccc23)cc1	11	-20	?	10*	188%	?
COC(=O)c1ccc(NC(=O)Nc2ccccc2C)cc1	73*	-24	?	23*	?	197%
COc1cccc(C(=O)OCC(=O)NCc2ccc3c(c2)OCO3)c1OC	.	-11	3%	.	.	.
Cc1cc(OCC(=O)N2CCCN(C)CC2)ccc1Cl	-16	38	-12%	16*	7%	7%
CC(=O)Nc1ccc(C(=O)CSc2nnc3cc(C)c4ccccc4n23)cc1	.	27	.	.	.	.
O=C(NCc1ccco1)c1ccc(-c2ccc(Cl)cc2)o1	78*	-15	?	37*	-14%	7%
CC1CCN(S(=O)(=O)c2ccc(NC(=O)c3ccncc3)cc2)CC1	-36	-64*	11µM*	1	14%	-40%
CCCCCCC(O)C/C=C/CCCCCCCC(=O)O (stereo not drawn)	.	.	.	.	-7%	2%
COc1ccc(C(C(=O)NC2CCCCC2)N(C(=O)c2sc(C)nc2C)c2ccc(C(C)=O)cc2)cc1 (stereo not drawn)	3	-4	-11%	-4	9.3µM*	?
CCC(=O)Nc1nc2ccc3sc(C)nc3c2s1	96*	104	-17%	50*	-6%	?
CC(=O)Oc1ccc(C2=NN(c3ccccc3)C(c3ccccc3)C2)cc1 (stereo not drawn)	18	153	?	19	11%	12µM*
O=C(Cn1cc(C(=O)c2ccco2)c2ccccc21)Nc1ccccc1F	62	-75*	-21%	21	0%	?
N#Cc1ccc(C(=O)OCC(=O)Nc2cccnc2Cl)cc1	.	75	-20%	.	-17%	-16%
CCc1ccc(-c2ccc(C(=O)O)c(C)n2)cc1	47*	8	27%	40*	29%	36%
O=C(CSc1nnc(CNC(=O)C23CC4CC(CC(C4)C2)C3)n1-c1ccccc1)Nc1ccc(F)cc1	-2	63	?	-4	?	?
C=CCOc1ccc(CNc2ccc(NC(=O)CCC)cc2)cc1OCC	-9	-32	-14%	-3	12µM*	15µM*
